Laboratory results taken from PubChem BioAssay (Tox21).
Inconclusive results are not listed. A call without a number means that no potency is given here. Activity calls are given as the source filed them. Unless noted, the call rests on the fitted dose curve; in most records, active means well fitted curve in the direction sought with a large enough effect in the repeat runs; inconclusive means weak or mixed curves; inactive means no such curve, though single readings can be large; an effect the other way counts as inactive or inconclusive.

Tests used:
[1] = qHTS assay to identify small molecule agonists of the peroxisome proliferator-activated receptor delta (PPARd) signaling pathway - cell viability counter screen (AID 743211); further: nearly all actives have a fitted effect of over 55% in size; further: potency means the concentration at half of the fitted maximal effect
Procedure, shortened: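 HEK293H PPARd-bla, 3000 cells/well; 5 h preincubation 37C/5% CO2; cpd in DMSO, 17 h 37C; B/G FRET substrate 2 h RT; CellTiter-Glo 30 min RT, luminescence.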

[2] = qHTS assay to identify small molecule antagonists of the peroxisome proliferator-activated receptor delta (PPARd) signaling pathway - cell viability counter screen (AID 743213); further: nearly all actives have a fitted effect of over 50% in size; further: potency means the concentration at half of the fitted maximal effect
Procedure, shortened: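 Cytotoxicity counter screen: CellTiter-Glo luminescence read 30 min after addition, in the same wells as the reporter assay. There, PPARd UAS-bla HEK293H cells (3000/well) were treated 17 h at 37 C with compound and 300 nM L165041.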

[3] = qHTS assay to identify small molecule agonists of the farnesoid-X-receptor (FXR) signaling pathway - cell viability counter screen (AID 743218); further: nearly all actives have a fitted effect of over 45% in size; further: potency means the concentration at half of the fitted maximal effect
Procedure, shortened: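 Readout: CellTiter-Glo luminescence, 30 min RT, multiplexed after the FXR-bla FRET reading. HEK 293T FXR-UAS-bla cells received compound 5 h post-plating and were incubated 16 h at 37 C.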

[4] = biological target: Bile acid receptor (Homo sapiens) (UniProt Q96RI1); assay: qHTS assay to identify small molecule agonists of the farnesoid-X-receptor (FXR) signaling pathway (AID 743220; active means well fitted activation curve with a large enough effect in the signal ratio in the repeat runs, not every such curve was filed as active; the % refers to the signal ratio)
Procedure, shortened: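 FXR-UAS-bla HEK 293T cells carrying a UAS-driven beta-lactamase reporter were plated for 5 h at 37C/5% CO2, then exposed to DMSO-dissolved Tox21 10K compounds for 16 h at 37C. A LiveBLAzer B/G FRET substrate was loaded for 2 h at room temperature before fluorescence reading.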

[5] = qHTS assay to identify small molecule agonists of the vitamin D receptor (VDR) signaling pathway - cell viability counter screen (AID 743224); further: nearly all actives have a fitted effect of over 50% in size; further: potency means the concentration at half of the fitted maximal effect
Procedure, shortened: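 In parallel with the bla FRET readout, cytotoxicity toward VDR-bla cells after 16 h compound exposure was assessed by CellTiter-Glo, with luminescence recorded after a 30 min room-temperature incubation.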

[6] = qHTS assay to identify small molecule antagonists of the vitamin D receptor (VDR) signaling pathway - cell viability counter screen (AID 743225); further: nearly all actives have a fitted effect of over 50% in size; further: potency means the concentration at half of the fitted maximal effect
Procedure, shortened: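 Read-out: CellTiter-Glo luminescence measured 30 min after reagent addition at room temperature. Cells were VDR-bla HEK 293T exposed 16 h at 37C, 5% CO2, to compound with 3 nM final calcitriol agonist.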

[7] = qHTS assay to identify small molecule agonists of the endoplasmic reticulum stress response signaling pathway - cell viability counter screen (AID 1159517; calls by dose curve; further: nearly all actives have a fitted effect of over 50% in size; further: potency means the concentration at half of the fitted maximal effect)
Procedure, shortened: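 ESRE-bla HeLa cells (1,500/well) were plated overnight at 37 C and exposed to compounds for 5 hr. After the 2 hr beta-lactamase substrate read, CellTiter-Glo went into the same wells, and luminescence was read after 30 min at room temperature.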

[8] = qHTS assay to identify small molecule antagonists of the retinoid-related orphan receptor gamma (ROR-gamma) signaling pathway - cell viability counter screen (AID 1159520); further: nearly all actives have a fitted effect of over 50% in size; further: potency means the concentration at half of the fitted maximal effect
Procedure, shortened: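 Cytotoxicity was read from cellular ATP (CellTiter-Glo luminescence) after 16 hr at 37 C with 1 uM doxycycline induction. The inducer was added 2 hr after compound transfer to Tet-on ROR gamma CHO cells.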

[9] = biological target: Peroxisome proliferator-activated receptor delta (Homo sapiens) (UniProt Q03181); assay: qHTS assay to identify small molecule agonists of the peroxisome proliferator-activated receptor delta (PPARd) signaling pathway (AID 743212; calls by dose curve;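 further: HEK293H cells with PPARd UAS beta-lactamase reporter GeneBLAzer system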; further: potency means the concentration at half of the fitted maximal effect)
Procedure, shortened: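 Beta-lactamase reporter readout: a ratiometric FRET signal from the LiveBLAzer substrate after 2 h at room temperature. Compound exposure at 37 °C in PPARδ-bla HEK293H cells driven by an upstream activator sequence.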

[10] = qHTS assay to identify small molecule antagonists of the farnesoid-X-receptor (FXR) signaling pathway - cell viability counter screen (AID 743221; active means well fitted cell-killing curve with a large enough effect in the repeat runs, not every such curve was filed as active; further: nearly all actives have a fitted effect of over 50% in size; further: potency means the concentration at half of the fitted maximal effect)
Procedure, shortened: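 Luminescence from CellTiter-Glo measures cytotoxicity in GeneBLAzer FXR-UAS-bla HEK 293T cells. Cells were exposed to compounds with 50 uM chenodeoxycholic acid (final) for 16 h at 37 C, in wells also used for the reporter readout.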

[11] = biological target: Peroxisome proliferator-activated receptor delta (Homo sapiens) (UniProt Q03181); assay: qHTS assay to identify small molecule antagonists of the peroxisome proliferator-activated receptor delta (PPARd) signaling pathway (AID 743215; active means well fitted inhibition curve with a large enough effect in the signal ratio in the repeat runs, not every such curve was filed as active; the % refers to the signal ratio;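 further: cells stimulated with agonist L165041 at 300 nM final during compound exposure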; further: potency means the concentration at half of the fitted maximal effect)
Procedure, shortened: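 Fluorescence from cleaved LiveBLAzer B/G FRET substrate (2 h, room temperature) reports PPARd-driven beta-lactamase in HEK293H UAS-bla cells. Cells had been treated 17 h at 37 C with compound plus 300 nM final L165041.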

[12] = biological target: Nuclear receptor ROR-gamma (Homo sapiens) (UniProt P51449); assay: qHTS assay to identify small molecule antagonists of the retinoid-related orphan receptor gamma (ROR-gamma) signaling pathway (AID 1159521; further: nearly all actives have a fitted effect of over 50% in size; further: potency means the concentration at half of the fitted maximal effect)
Procedure, shortened: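 CHO Tet-on RORγ, RORE-luc reporter. Cpd 2 h pre-incubation, then dox hyclate 1 uM final, 16 h, 37 C/5% CO2. ONE-Glo luminescence; decrease = antagonist.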

[13] = qHTS assay to identify small molecule agonists of the AP-1 signaling pathway - cell viability counter screen (AID 1159525; calls by dose curve; further: nearly all actives have a fitted effect of over 55% in size; further: potency means the concentration at half of the fitted maximal effect)
Procedure, shortened: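 Intracellular ATP by Cell Titer Glo luminescence (30 min, RT) in the same ME-180 AP-1-bla wells after the 5 h compound exposure at 37 °C. Normalised to tetra n-octyl ammonium bromide and DMSO controls.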

[14] = biological target: Vitamin D3 receptor (Homo sapiens) (UniProt P11473); assay: qHTS assay to identify small molecule agonists of the vitamin D receptor (VDR) signaling pathway (AID 743222; calls by dose curve; further: potency means the concentration at half of the fitted maximal effect)
Procedure, shortened: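 Following 4 h attachment at 37C, VDR-bla cells (2,000 per well) received DMSO-dissolved compounds or controls. After 16 h incubation, LiveBLAzer B/G FRET substrate was added and fluorescence read 2 h later at room temperature.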

[15] = biological target: Vitamin D3 receptor (Homo sapiens) (UniProt P11473); assay: qHTS assay to identify small molecule antagonists of the vitamin D receptor (VDR) signaling pathway (AID 743223; active means well fitted inhibition curve with a large enough effect in the signal ratio in the repeat runs, not every such curve was filed as active; the % refers to the signal ratio; further: potency means the concentration at half of the fitted maximal effect)
Procedure, shortened: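 Antagonist mode uses 1alpha,25-dihydroxyvitamin D3 at 3 nM final as stimulus. VDR-bla cells receive compounds in DMSO, incubate 16 h at 37C, then a beta-lactamase FRET substrate for 2 h at room temperature before fluorescence measurement.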

[16] = biological target: Retinoic acid receptor RXR-alpha (Homo sapiens) (UniProt P19793); assay: qHTS assay to identify small molecule agonists of the RXR signaling pathway (AID 1159527; calls by dose curve; further: nearly all actives have a fitted effect of over 35% in size)
Procedure, shortened: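 Read-out: beta-lactamase FRET ratio (405 nm excitation, 460 and 530 nm emission) after 2 hr substrate loading at room temperature. Cells were RXR-alpha-UAS-bla HEK 293T treated with compounds for 16 hr in 2% charcoal-stripped FBS medium.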

[17] = biological target: Bile acid receptor (Homo sapiens) (UniProt Q96RI1); assay: qHTS assay to identify small molecule antagonists of the farnesoid-X-receptor (FXR) signaling pathway (AID 743217; active means well fitted inhibition curve with a large enough effect in the signal ratio in the repeat runs, not every such curve was filed as active; the % refers to the signal ratio)
Procedure, shortened: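 FRET fluorescence after 2 h room-temperature LiveBLAzer loading gives the readout. Prior step: FXR-bla HEK 293T cells, seeded and incubated 5 h, received test compounds plus 50 uM final CDCA for 16 h at 37 °C.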

[18] = qHTS assay to identify small molecule agonists of the AP-1 signaling pathway (AID 1159526; calls by dose curve; further: potency means the concentration at half of the fitted maximal effect)

Bile acid receptor (Homo sapiens), sequence (Q96RI1 whole entry, looked up): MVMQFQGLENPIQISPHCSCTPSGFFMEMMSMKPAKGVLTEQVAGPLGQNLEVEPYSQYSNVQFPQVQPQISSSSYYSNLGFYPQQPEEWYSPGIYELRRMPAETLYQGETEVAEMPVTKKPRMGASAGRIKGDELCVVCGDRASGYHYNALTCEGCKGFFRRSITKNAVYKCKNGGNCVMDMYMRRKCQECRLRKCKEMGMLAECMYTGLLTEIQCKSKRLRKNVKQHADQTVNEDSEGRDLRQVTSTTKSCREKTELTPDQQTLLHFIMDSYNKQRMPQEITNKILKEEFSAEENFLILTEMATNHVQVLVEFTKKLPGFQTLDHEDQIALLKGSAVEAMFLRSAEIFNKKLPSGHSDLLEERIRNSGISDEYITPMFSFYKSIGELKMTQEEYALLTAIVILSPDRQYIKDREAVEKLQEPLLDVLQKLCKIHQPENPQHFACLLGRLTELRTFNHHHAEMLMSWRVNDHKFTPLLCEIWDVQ
Vitamin D3 receptor (Homo sapiens), sequence (P11473 whole entry, looked up): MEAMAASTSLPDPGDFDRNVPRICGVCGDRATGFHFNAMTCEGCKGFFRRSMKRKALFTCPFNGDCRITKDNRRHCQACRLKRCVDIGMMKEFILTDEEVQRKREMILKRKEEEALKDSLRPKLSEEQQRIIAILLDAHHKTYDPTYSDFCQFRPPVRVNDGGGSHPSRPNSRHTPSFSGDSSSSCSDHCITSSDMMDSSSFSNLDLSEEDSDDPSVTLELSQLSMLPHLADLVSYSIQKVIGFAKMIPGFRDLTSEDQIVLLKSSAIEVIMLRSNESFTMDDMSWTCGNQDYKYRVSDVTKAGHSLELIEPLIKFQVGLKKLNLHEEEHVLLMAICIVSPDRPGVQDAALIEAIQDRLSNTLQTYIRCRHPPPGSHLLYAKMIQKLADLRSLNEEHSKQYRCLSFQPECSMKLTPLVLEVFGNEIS
Retinoic acid receptor RXR-alpha (Homo sapiens), sequence (P19793 whole entry, looked up): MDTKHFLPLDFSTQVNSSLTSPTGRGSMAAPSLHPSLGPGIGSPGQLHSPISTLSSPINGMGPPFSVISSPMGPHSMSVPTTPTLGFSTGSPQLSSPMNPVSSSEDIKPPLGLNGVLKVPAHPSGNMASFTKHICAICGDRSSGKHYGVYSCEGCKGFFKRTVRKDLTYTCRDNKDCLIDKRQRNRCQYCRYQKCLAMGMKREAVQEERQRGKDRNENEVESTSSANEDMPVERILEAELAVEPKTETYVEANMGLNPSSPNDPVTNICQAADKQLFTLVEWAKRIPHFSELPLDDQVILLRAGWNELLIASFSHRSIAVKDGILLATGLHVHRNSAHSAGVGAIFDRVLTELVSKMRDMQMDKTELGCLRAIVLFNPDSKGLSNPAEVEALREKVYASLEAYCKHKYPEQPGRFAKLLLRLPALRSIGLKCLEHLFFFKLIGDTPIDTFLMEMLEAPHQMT
Peroxisome proliferator-activated receptor delta (Homo sapiens), sequence (Q03181 whole entry, looked up): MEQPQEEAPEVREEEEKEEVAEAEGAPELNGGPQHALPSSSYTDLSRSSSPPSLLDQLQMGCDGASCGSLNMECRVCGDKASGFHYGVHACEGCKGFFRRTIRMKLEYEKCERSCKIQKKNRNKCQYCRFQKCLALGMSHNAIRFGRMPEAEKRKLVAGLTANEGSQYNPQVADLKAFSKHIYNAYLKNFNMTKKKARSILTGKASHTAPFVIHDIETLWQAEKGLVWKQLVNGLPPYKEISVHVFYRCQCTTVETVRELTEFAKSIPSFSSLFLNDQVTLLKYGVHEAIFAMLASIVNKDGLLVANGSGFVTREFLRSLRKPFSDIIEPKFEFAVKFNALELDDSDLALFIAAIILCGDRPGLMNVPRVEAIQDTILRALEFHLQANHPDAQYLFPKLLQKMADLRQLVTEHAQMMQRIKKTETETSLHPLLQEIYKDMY

| Compound | Potency [1] | Potency [2] | Potency [3] | Potency [4] | Potency [5] | Potency [6] | Potency [7] | Potency [8] | Potency [9] | Potency [10] | Potency [11] | Potency [12] | Potency [13] | Potency [14] | Potency [15] | Potency [16] | Potency [17] | Potency [18] |
| --- | --- | --- | --- | --- | --- | --- | --- | --- | --- | --- | --- | --- | --- | --- | --- | --- | --- | --- |
| CCN(C(=O)c1cc(C)cc(OC[C@H](C)Nc2ccncc2)c1)C(C)C | inactive | inactive | inactive | inactive | inactive | inactive | inactive | inactive | – | – | – | – | – | – | – | – | – | – |
| CCCCC(CC)COC(=O)c1ccccc1C(=O)O (stereo unspecified) | – | – | – | – | – | – | – | inactive | 49.9 µM (active) | inactive | – | – | – | – | – | – | – | – |
| C=CC(=O)OCCn1c(=O)n(CCOC(=O)C=C)c(=O)n(CCOC(=O)C=C)c1=O | 19.5 µM (active) | 19.5 µM (active) | 24.5 µM (active) | – | – | 43.6 µM (active) | – | inactive | – | 34.7 µM (active) | 13.8 µM (active) | 12.2 µM (active) | inactive | – | – | – | – | – |
| Clc1ccc2n[nH]nc2c1 | inactive | inactive | inactive | – | inactive | inactive | inactive | inactive | – | inactive | inactive | – | inactive | inactive | – | – | – | – |
| N=C1N=C(N)c2cc3ccccc3cc21 | – | – | 44.8 µM (active) | – | 49 µM (active) | – | 8.71 µM (active) | 30.6 µM (active) | – | – | – | 30.6 µM (active) | 49 µM (active) | – | – | – | – | – |
| O=C(OCC(COC(=O)c1ccccc1)(COC(=O)c1ccccc1)COC(=O)c1ccccc1)c1ccccc1 | inactive | inactive | inactive | – | inactive | – | inactive | inactive | – | inactive | inactive | – | inactive | inactive | inactive | inactive | – | – |
| CCc1cc(Cc2cc(CC)cc(C(C)(C)C)c2O)c(O)c(C(C)(C)C)c1 | 7.76 µM (active) | 6.92 µM (active) | 11 µM (active) | – | 6.17 µM (active) | 4.36 µM (active) | 21.9 µM (active) | 27.3 µM (active) | – | 11 µM (active) | – | 19.3 µM (active) | – | – | 17.4 µM (active) | – | – | – |
| CC(C)(C)C(=O)OCOC(=O)[C@@H]1N2C(=O)[C@@H](NC(=O)[C@H](N)c3ccccc3)[C@H]2SC1(C)C | inactive | inactive | inactive | inactive | inactive | inactive | inactive | inactive | inactive | – | inactive | – | inactive | inactive | inactive | inactive | inactive | – |
| CCC1=C[C@@H]2CN(C1)Cc1c([nH]c3ccccc13)[C@@](C(=O)OC)(c1cc3c(cc1OC)N(C)[C@H]1[C@@](O)(C(=O)OC)[C@H](OC(C)=O)[C@]4(CC)C=CCN5CC[C@]31[C@@H]54)C2 | 29.8 µM (active) | – | 26.6 µM (active) | – | inactive | inactive | inactive | inactive | – | – | inactive | – | – | inactive | – | – | – | 0.107 µM (active) |
| CO[Si](CCCNc1ccccc1)(OC)OC | inactive | inactive | inactive | inactive | – | inactive | inactive | – | inactive | inactive | inactive | inactive | inactive | inactive | inactive | inactive | inactive | – |
| N/C(=N\N=C\c1ccc(Cl)cc1)N/N=C/c1ccc(Cl)cc1 | inactive | – | – | inactive | – | – | 23.9 µM (active) | – | – | – | – | – | 13.4 µM (active) | inactive | – | – | inactive | – |
| O=C(c1ccc(F)cc1)C1CCN(CCn2c(=O)[nH]c3ccccc3c2=O)CC1 | – | inactive | inactive | – | – | – | inactive | inactive | inactive | – | inactive | – | inactive | – | – | – | – | inactive |
| Clc1ccc2nsnc2c1NC1=NCCN1 | inactive | inactive | inactive | inactive | inactive | inactive | – | inactive | inactive | inactive | inactive | – | inactive | inactive | inactive | inactive | inactive | inactive |
| O=c1[nH]sc2cc(Cl)ccc12 | 26.6 µM (active) | 11.9 µM (active) | – | inactive | 29.8 µM (active) | – | inactive | 26.6 µM (active) | – | – | – | – | – | – | – | – | – | – |
| CCOC(=O)/C=C(C)/C=C/C=C(C)/C=C/c1c(C)cc(OC)c(C)c1C | inactive | inactive | inactive | – | – | inactive | inactive | inactive | – | inactive | – | – | – | – | – | – | – | inactive |
| O=C1CCCc2c1cc1ccc3cccc4ccc2c1c34 | – | inactive | – | – | – | inactive | inactive | – | 49.6 µM (active) | inactive | – | – | inactive | 19.7 µM (active) | inactive | – | – | 22.2 µM (active) |
| O=C1c2c(O)ccc(Nc3ccc(CCO)cc3)c2C(=O)c2c([N+](=O)[O-])ccc(O)c21 | inactive | inactive | inactive | inactive | inactive | inactive | inactive | – | inactive | inactive | – | inactive | – | – | – | – | inactive | – |
| CN(C)[C@@H]1C(=O)C(C(N)=O)=C(O)[C@@]2(O)C(=O)C3=C(O)c4c(O)ccc(Cl)c4[C@@H](O)[C@H]3C[C@@H]12 | inactive | inactive | inactive | – | – | inactive | inactive | inactive | – | inactive | – | – | inactive | – | – | – | – | inactive |
